Results published in the supplement of paper PMC13380429.
Counter-ions that a name gives are not always drawn.

Columns and labels:
[1] = system: Vero E6 infected with SARS-CoV-2; assay: morphology score (similarity to uninfected cells); higher = more like uninfected cells; conditions: 24 h
[2] = system: Vero E6 infected with SARS-CoV-2; assay: SARS-CoV-2 infection rate relative to infected DMSO; higher = more infection, active = 60 or less; conditions: 24 h

| SMILES | morphology score [1] | SARS-CoV-2 infection rate [2] |
| --- | --- | --- |
| CCOC(=O)c1ncn2c1[C@@H]1CCCN1C(=O)c1cc(OC)ccc1-2 (10 µM) | 0.286 | 95% (inactive) |
| O=C(OCCN1CCCCC1)c1c[nH]c2ccccc12 (10 µM) | 0.0285 | 102% (inactive) |
| NC(=O)c1ccc(N(C(N)=O)c2c(F)cccc2F)nc1-c1ccc(F)cc1F (10 µM) | -0.134 | 111% (inactive) |
| C[C@]12CCC(=O)C=C1[C@@H]1C[C@@H]1[C@H]1[C@@H]3[C@@H]4C[C@@H]4[C@@]4(CCC(=O)O4)[C@@]3(C)CC[C@@H]12 [drospirenone] (10 µM) | 0.176 | 101% (inactive) |
| CC(C)C(=O)Oc1ccc(CO)cc1[C@H](CCN(C(C)C)C(C)C)c1ccccc1 [fesoterodine] (10 µM) | 0.096 | 108% (inactive) |
| O=C(O)CCCNC(=O)c1cccnc1 [pikamilone] (10 µM) | 0.0672 | 100% (inactive) |
| Nc1ccc(S(=O)(=O)Nc2ccc(Cl)nn2)cc1 [sulfachlorpyridazine] (10 µM) | 0.104 | 108% (inactive) |
| COc1cc2ncnc(Nc3ccc(F)c(Cl)c3)c2cc1NC(=O)/C=C/CN1CCCCC1 [dacomitinib] (0.833333 µM) | -0.0483 | 103% (inactive) |
| N#CCC1(n2cc(-c3ncnc4[nH]ccc34)cn2)CN(C2CCN(C(=O)c3ccnc(C(F)(F)F)c3F)CC2)C1 [itacitinib] (10 µM) | 0.22 | 97.5% (inactive) |
| O[C@H]([C@H](O)[C@@H]1CO1)[C@H]1CO1 [dianhydrogalactitol] (10 µM) | -0.0725 | 114% (inactive) |
| O=C(CCCCCCC(=O)Nc1cccnc1)NO [pyroxamide] (0.833333 µM) | 0.0384 | 104% (inactive) |
| CS(=O)(=O)OCCCCOS(C)(=O)=O [busulfan] (10 µM) | -0.026 | 102% (inactive) |
| Cc1ncc(CO)c(/C=N/NC(=O)c2ccncc2)c1O [pyridoxal-isonicotinoyl-hydrazone] (10 µM) | -0.0797 | 100% (inactive) |
| CN[C@@H]1[C@H](O[C@H]2[C@H](O[C@H]3[C@H](O)[C@@H](O)[C@H](N=C(N)N)[C@@H](O)[C@@H]3N=C(N)N)O[C@@H](C)[C@]2(O)C=O)O[C@@H](CO)[C@H](O)[C@H]1O [STREPTOMYCIN SULFATE [5mM; 10% aq DMSO + 5mM ethanolamine]] (10 µM) | 0.104 | 104% (inactive) |
| Nc1n[nH]c2nnc(-c3c(-c4ccccc4)nn4ccccc34)cc12 (10 µM) | 0.264 | 103% (inactive) |
| O=C(OCC(O)CO)c1ccccc1Nc1ccnc2cc(Cl)ccc12 (configuration not stated) [glafenine] (10 µM) | 0.535 | 83% (inactive) |
| COc1ccc([C@]2(C#N)CC[C@@H](C(=O)O)CC2)cc1OC1CCCC1 [cilomilast] (10 µM) | 0.246 | 104% (inactive) |
| CN1CCC(CNc2ccc3ncc(-c4cccc(OC(F)(F)F)c4)n3n2)CC1 (0.833333 µM) | 0.201 | 108% (inactive) |
| NS(=O)(=O)c1cc(C(=O)O)c(NCc2ccco2)cc1Cl [furosemide] (10 µM) | 0.0455 | 98% (inactive) |
| O=C(O[C@@H]1Cc2c(O)cc(O)cc2O[C@@H]1c1cc(O)c(O)c(O)c1)c1cc(O)c(O)c(O)c1 [epigallocatechin-gallate-(-)] (10 µM) | 0.156 | 100% (inactive) |
| Cc1ccc([N+](=O)[O-])cc1S(=O)(=O)N(C)/N=C/c1cnc2ccc(Br)cn12 (0.833333 µM) | 0.0254 | 112% (inactive) |
| NS(=O)(=O)c1ccc(C(=O)O)cc1 [carzenide] (10 µM) | 0.174 | 102% (inactive) |
| O=C(CCCCCN1C(=O)c2cccc3cccc(c23)C1=O)NO [scriptaid] (10 µM) | -0.255 | 120% (inactive) |
| O=C(N[C@@H]1CC[C@@H](c2cccc(F)c2F)CN(CC(F)(F)F)C1=O)N1CCC(n2c(=O)[nH]c3ncccc32)CC1 [telcagepant] (10 µM) | 0.0561 | 102% (inactive) |
| Cn1c(=O)[nH]c2ncn(C)c2c1=O [paraxanthine] (10 µM) | 0.141 | 110% (inactive) |
| O=c1c(O[C@@H]2O[C@H](CO)[C@H](O)[C@H](O)[C@H]2O)c(-c2ccc(O)c(O)c2)oc2cc(O)cc(O)c12 [hyperin] (10 µM) | -0.0819 | 112% (inactive) |
